From PubChem BioAssay
Inconclusive results are not listed. The source made the active and inactive calls.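 Rule for the calls, unless noted: active = normalized viability below 100% at a tested concentration; inactive = the rest.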

How the values were obtained:
[1] = drug combination growth inhibition, ovarian cancer – cell-based, oncology-focused library, rucaparib conditional, profiling panel (AID 1508598); settings: patient-derived ovarian cancer cells, CellTiter-Glo viability, 144 h, stronger effect = lower value
[2] = viability loss in pontine glioma line – cell-based, SU-DIPG-IV, MIPE4.0, CellTiter-Glo, qHTS, dose response (AID 1347063; cut-off not given, nearly all actives have AC50 up to about 30 µM;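 note: compound exposure lasted 48 hours before the viability readout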); settings: CellTiter-Glo ATP luminescence
[3] = growth inhibition of DIPG cells – cell-based, MIPE4.0 library, CellTiter-Glo luminescence, qHTS (AID 1347066; cut-off not given, nearly all actives have AC50 up to about 30 µM;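 note: cells exposed to compound for 48 hours before readout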); settings: SU-DIPG-VI viability, CellTiter-Glo ATP luminescence
[4] = growth inhibition of DIPG cells – cell-based, MIPE5.0 library, qHTS (AID 1347068; cut-off not given, nearly all actives have IC50 up to about 30 µM); settings: SU-DIPG-XXV viability
[5] = viability loss in pontine glioma line – cell-based, JHH-DIPG-1, MIPE4.0, CellTiter-Glo, qHTS, dose response (AID 1347062; cut-off not given, nearly all actives have AC50 up to about 27 µM); settings: JHH-DIPG-1 viability, CellTiter-Glo ATP luminescence
[6] = viability loss with induced miR-34 in A549 – imaging, A549 dox-inducible miR-34, nuclei and caspase counts, primary screen (AID 1347080;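 active = compounds whose cell count with miR-34 switched on is under 0.7 times the count with it off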); settings: A549 miR-34 inducible, Hoechst nuclei count, 48 h
[7] = compounds altering HSF1 focus formation in cells – imaging, Selleck Cancer Library (AID 1347162; in the data active = plate-normalised HSF1 focus index below about 0.46); settings: human cells, HSF1 nuclear foci imaging, at 10 µM; SSMD: measured here: HSF1 foci SSMD mean; cell count: measured here: cell number; plate-normalised HSF1 focus index: stronger effect = lower value
[8] = MELAS cybrid and Rieske KO viability enhancers – cell-based, MELAS cybrids, Rieske KO mouse fibroblasts, CellTiter-Glo, primary screen (AID 1508586;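 active = mean z-score across replicates of 1.96 or higher in either the MELAS or the Rieske mutant cell line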;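 note: z relative to plate mean and SD of compound and empty wells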); settings: low glucose
[9] = at 0.0195 µM, OCI-P5x cells, without rucaparib
[10] = at 0.0781 µM, OCI-C5x cells, with rucaparib 10 µM, 100% = cells with rucaparib alone
[11] = at 0.0781 µM, OCI-C5x cells, without rucaparib
[12] = at 0.0781 µM, OCI-P5x cells, with rucaparib 20 µM, 100% = cells with rucaparib alone
[13] = at 0.0781 µM, OCI-P5x cells, without rucaparib
[14] = at 0.313 µM, OCI-C5x cells, with rucaparib 10 µM, 100% = cells with rucaparib alone
[15] = at 0.313 µM, OCI-C5x cells, without rucaparib
[16] = at 0.313 µM, OCI-P5x cells, with rucaparib 20 µM, 100% = cells with rucaparib alone
[17] = at 0.313 µM, OCI-P5x cells, without rucaparib
[18] = at 1.25 µM, OCI-C5x cells, with rucaparib 10 µM, 100% = cells with rucaparib alone
[19] = at 1.25 µM, OCI-C5x cells, without rucaparib
[20] = at 1.25 µM, OCI-P5x cells, with rucaparib 20 µM, 100% = cells with rucaparib alone
[21] = at 1.25 µM, OCI-P5x cells, without rucaparib
[22] = at 5 µM, OCI-C5x cells, with rucaparib 10 µM, 100% = cells with rucaparib alone
[23] = at 5 µM, OCI-C5x cells, without rucaparib
[24] = at 5 µM, OCI-P5x cells, with rucaparib 20 µM, 100% = cells with rucaparib alone
[25] = at 5 µM, OCI-P5x cells, without rucaparib

Cc1nc(N)sc1-c1ccnc(Nc2ccc(N3CCOCC3)cc2)n1
inactive: viability [1, 9] 113% | viability [1, 10] 109% | viability [1, 11] 108% | viability [1, 12] 115% | viability [1, 13] 115% | viability [1, 14] 109% | viability [1, 15] 110% | viability [1, 16] 116% | viability [1, 17] 113% | viability [1, 18] 101% | viability [1, 19] 113% | viability [1, 20] 113% | viability [1, 21] 111% | viability [1, 22] 107% | viability [1, 23] 108% | viability [1, 25] 102%
active: viability [1, 24] 97%

CNC(=O)[C@H](CC1=CN=C2C=CCC=C12)NC(=O)[C@@H](CC(=O)NO)CC(C)C
active: AC50 [2] 37.2 nM | AC50 [3] 33.2 nM

C[C@]1(CO)CN(c2cc(C(=O)Nc3ccc4c(c3)-c3c(c(C(N)=O)nn3-c3ccc(F)cc3)CC4)c(Cl)cn2)C[C@@]1(C)CO
active: AC50 [2] 2090 nM

c1ccc(-c2oc3ncnc(NC[C@@H]4CCCO4)c3c2-c2ccccc2)cc1
active: AC50 [2] 20900 nM | AC50 [3] 20900 nM
inactive: outcome [4]

O=C(Nc1cccnc1)N1CCC(Cc2cccc(Oc3ccc(C(F)(F)F)cn3)c2)CC1
3120: cell count ([6]; measured here: total cells without miR-34 induction)
3.05: SSMD [7]
4250: cell count ([6]; measured here: total cells with miR-34 induction, stronger effect = lower value)
active: viability ([1]; at 0.00122 µM, OCI-P5x cells, without rucaparib) 99.8% | viability [1, 17] 98.4% | viability [1, 21] 96.3% | viability [1, 24] 87.1% | viability [1, 25] 85.5%
-0.332: z-score ([8]; Rieske KO mouse fibroblast survival, CellTiter-Glo 72 h)
0.837: fold change ([6]; measured here: relative caspase fold change +Dox/-Dox)
7690: cell count [7]
inactive: outcome [5] | outcome [4] | fold change ([6]; stronger effect = lower value, cell number ratio, induced over uninduced) 1.36 | plate-normalised HSF1 focus index [7] 1.19 | z-score ([8]; MELAS cybrid survival, CellTiter-Glo 48 h, stronger effect = higher value) -0.261 | viability ([1]; at 0.000305 µM, OCI-C5x cells, with rucaparib 10 µM, 100% = cells with rucaparib alone) 111% | viability ([1]; at 0.000305 µM, OCI-C5x cells, without rucaparib) 123% | viability ([1]; at 0.000305 µM, OCI-P5x cells, with rucaparib 20 µM, 100% = cells with rucaparib alone) 110% | viability ([1]; at 0.000305 µM, OCI-P5x cells, without rucaparib) 110% | viability ([1]; at 0.00122 µM, OCI-C5x cells, with rucaparib 10 µM, 100% = cells with rucaparib alone) 108% | viability ([1]; at 0.00122 µM, OCI-C5x cells, without rucaparib) 129% | viability ([1]; at 0.00122 µM, OCI-P5x cells, with rucaparib 20 µM, 100% = cells with rucaparib alone) 111% | viability ([1]; at 0.00488 µM, OCI-C5x cells, with rucaparib 10 µM, 100% = cells with rucaparib alone) 128% | viability ([1]; at 0.00488 µM, OCI-C5x cells, without rucaparib) 120% | viability ([1]; at 0.00488 µM, OCI-P5x cells, with rucaparib 20 µM, 100% = cells with rucaparib alone) 112% | viability ([1]; at 0.00488 µM, OCI-P5x cells, without rucaparib) 102% | viability ([1]; at 0.0195 µM, OCI-C5x cells, with rucaparib 10 µM, 100% = cells with rucaparib alone) 116% | viability ([1]; at 0.0195 µM, OCI-C5x cells, without rucaparib) 118% | viability ([1]; at 0.0195 µM, OCI-P5x cells, with rucaparib 20 µM, 100% = cells with rucaparib alone) 105% | viability [1, 9] 102% | viability [1, 10] 114% | viability [1, 11] 117% | viability [1, 12] 103% | viability [1, 13] 102% | viability [1, 14] 117% | viability [1, 15] 117% | viability [1, 16] 106% | viability [1, 18] 134% | viability [1, 19] 129% | viability [1, 20] 100% | viability [1, 22] 126% | viability [1, 23] 124%
